# Compound activity from PubChem BioAssay.
# Sampled rows, rich in hits. Any-hit rate of the full collection: about 27%.
# CYP2C19 activ – cytochrome P450 2C19 (human) activation. 96,000 tested, under 10 active. recombinant CYP2C19, luciferin-H EGE luminescence; hits give high values; 0 = fully inhibited enzyme, 1 = untreated enzyme. P33261. activation factor at 5 µM;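 active = activation factor of at least 2 at 5 µM in the primary screen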;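 also: 0 = wells with 2.5 mM tranylcypromine and 1 = vehicle-only wells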
# CYP2C9 act – increases human cytochrome P450 2C9 activity; recombinant CYP2C9, luciferin-H conversion, luminescence; hits give high values; factor 1 = untreated enzyme, 0 = blocked; AID 1024; P11712; activation factor at 5 µM; 96,000 tested, 1.4% active;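 active = activation factor of 2 or more for CYP2C9 at a 5 µM dose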;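 also: 0 = sulfaphenazole-blocked wells and 1 = vehicle-only wells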
# Target sequence (P11712 whole entry, looked up): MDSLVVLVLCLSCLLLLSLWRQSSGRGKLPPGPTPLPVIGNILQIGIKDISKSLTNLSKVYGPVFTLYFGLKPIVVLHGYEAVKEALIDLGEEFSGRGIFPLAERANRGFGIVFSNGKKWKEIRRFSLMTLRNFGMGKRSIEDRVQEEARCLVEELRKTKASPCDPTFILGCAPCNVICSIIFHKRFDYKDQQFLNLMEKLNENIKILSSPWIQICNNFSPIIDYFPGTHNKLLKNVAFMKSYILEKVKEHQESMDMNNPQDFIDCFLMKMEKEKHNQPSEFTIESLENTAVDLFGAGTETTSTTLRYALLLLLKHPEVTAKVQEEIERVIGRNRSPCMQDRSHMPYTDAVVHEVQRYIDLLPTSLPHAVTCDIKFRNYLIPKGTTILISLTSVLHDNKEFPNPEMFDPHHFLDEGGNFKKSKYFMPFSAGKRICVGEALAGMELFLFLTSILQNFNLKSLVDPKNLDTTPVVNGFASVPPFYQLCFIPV
# CYP2C19 inhib – blocks human cytochrome P450 2C19. P33261. CYP2C19 Supersomes, luciferin-H EGE luminescence, 30 min. inhibition, % at 5 µM. 96,000 tested, 21% active;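 active = CYP2C19 inhibition above a set limit at 5 µM in the primary screen, cut at about 50% in these data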;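 also: plate controls were negative control wells for no effect and 2.5 mM tranylcypromine positive control for full effect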
# CYP2C9 inhib – human CYP2C9 inhibition; P11712; CYP2C9 Supersomes, luciferin-H conversion, luminescence; inhibition, % at 5 µM; 96,000 tested, 20% active;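 active = blocking of liver enzyme CYP2C9 beyond about 50% at 5 µM, limit read from the data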
# Cav32 inh – inhibitors of human Cav3.2 T-type calcium channel; Cav3.2-expressing cells, Fluo-4 calcium fluorescence FDSS; hits give low values; B-score at 10 µM; 100,000 tested, 4% active; AID 449739;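 active = single-dose well whose peak fluorescence ratio is a statistical outlier from its plate by either plate-standardised score or position-corrected B-score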
# Active calls of the source: *; x = no result given.
SMILES,CYP2C19 activ,CYP2C9 act,CYP2C19 inhib,CYP2C9 inhib,Cav32 inh
CC(=NCCCn1ccnc1)C1=C(O)c2ccccc2C1=O,0.5,0.2,46,81*,0.57
CC(C)Cc1cc(C(=O)N2CCN(c3ccc(F)cc3)CC2)no1,0.2,0.3,76*,65*,-1.1
N#CCC(CNc1ncc(C(F)(F)F)cc1Cl)OC(=O)c1c(F)cccc1F (configuration not stated),x,x,x,x,-3.7*
C=CCN1C=CC(=C/C=C(/C#N)C(=O)OCC)C=C1,x,x,x,x,-6.4*
CN1C(=O)c2cccc(NC(=O)C3CCCCC3)c2C1=O,0.3,0.6,74*,43,-0.035
COc1ccc(-c2nnc3ccc(SC)nn23)cc1,1,0.9,2,15,-0.29
Cc1nc2sc(C(c3ccco3)N3CCN(c4ccc(F)cc4)CC3)c(O)n2n1 (configuration not stated),x,x,x,x,0.69
CC(=O)N(C)C1=C(N2CCOCC2)C(=O)c2ccccc2C1=O,1.1,1.1,-5,-6,1.4
O=c1oc(-c2ccccc2Cl)nc2ccsc12,0.2,0.9,77*,14,-1.8
O=C(NCCN1C(=O)CCC1=O)c1ccncc1,0.9,0.7,9,30,0.23
COCCNC(=O)c1ccc2c(=O)n(Cc3ccco3)c(SCC(=O)NC3CCCCC3)nc2c1,0.7,0.8,30,24,0.49
COc1cccc(-n2ccnc2SCC(=O)Nc2cc(OC)ccc2OC)c1,0.1,1.2,89*,-20,x
Cc1ccc(S(=O)(=O)N/N=C/c2ccc(OCC(=O)Nc3ccccc3Cl)cc2)cc1,0.7,0.2,30,84*,x
OC(c1ccccc1)(c1ccc(F)cc1)C(c1ccccc1)N1CCOCC1 (configuration not stated),0.3,1,69*,4,-2.8*
c1ccc(Cn2ccc(-c3cnc(-c4ccccc4)s3)n2)cc1,0.1,0.3,94*,74*,-0.37
O=C(COC(=O)Cc1ccc(S(=O)(=O)N2CCOCC2)s1)Nc1ccc2c(c1)OCO2,0.9,0.8,8,21,1.9
NC(=O)C1CCN(CCC(=O)Nc2ccc3c(c2)CCC3)CC1,x,x,x,x,1.3
CC(C(=O)N1CCOCC1)(c1ccccc1)c1ccccc1,0.1,0.8,94*,24,-0.73
CCOc1ccc(NC(=O)Nc2cccs2)cc1,0.6,0.7,36,30,-0.11
Brc1cccc(C2CC(c3ccccc3)n3nnnc3N2)c1 (configuration not stated),0.2,0.2,78*,80*,-2.3
C/C(=N\NC(=O)c1c(Cl)c(C)nn1C)c1cccc(NC(=O)COc2ccc(Cl)cc2)c1,0.7,0.6,34,40,0.038
COC(=O)c1ccc(C)c(NC(=O)CN(c2ccc3c(c2)OCO3)S(C)(=O)=O)c1,0.3,0.3,70*,69*,x
O=S(=O)(CCN(CCS(=O)(=O)C(F)(F)F)CC1CCCO1)C(F)(F)F (configuration not stated),1,1.1,3,-9,-3.5
O=C(c1ccc(S(=O)(=O)N2CCCCCC2)cc1)N1CCN(c2ccccn2)CC1,0.9,0.3,8,69*,0.7
COc1ccc(NC2=C(C(C)=O)C(c3ccc4c(c3)OCO4)C(C(C)=O)C(C)(O)C2)cc1 (configuration not stated),0.3,0.2,72*,78*,0.37
SMILES,CYP2C19 activ,CYP2C9 act,CYP2C19 inhib,CYP2C9 inhib,Cav32 inh
O=C(CCc1nc(-c2ccccc2)c(-c2ccccc2)o1)OCc1ccc(Cl)cc1,1,0.7,4,29,-4.3*
CCC(C)NC(=O)CC1Oc2ccc(C)cc2NC1=O (configuration not stated),0.9,1.3,14,-27,0.32
COc1ccc(/C=N/n2c(SC)nnc(C(C)(C)C)c2=O)c(OC)c1,0.9,1,5,0,-0.82
Cc1ccc(C(=O)Nc2cnc3sc(C)nn3c2=O)cc1,1.2,1.1,-16,-11,-0.69
CCn1c(SCC(=O)Nc2nc3ccc(C)cc3s2)nc2c(c1=O)SC(C)C2 (configuration not stated),0.3,0.2,69*,77*,-0.46
NC(=O)Cn1nnc(-c2ccccc2NC(=O)c2cnccn2)n1,1.1,0.9,-11,9,1.7
O=C(NCc1ccc2c(c1)OCO2)C(=O)NC1CCCCC1,0.8,0.8,19,23,2
O=C(O)CSc1nnc(-c2ccncc2)n1C1CCCCC1,1,1.2,-3,-18,0.67
O=C(O)c1cc(C(F)(F)F)nc2c(C(F)(F)F)cccc12,x,x,x,x,-0.14
Cc1ccc(S(=O)(=O)N(C(=O)c2ccncc2)c2ccc(OC(=O)c3ccncc3)c3ccccc23)c(C)c1,0,0,97*,99*,-2.3
O=C(c1cccc(S(=O)(=O)N2CCCCC2)c1)N1CCCCC1,0.8,1,22,0,0.14
COc1ccccc1NCCC(=O)OCC(=O)NCc1ccco1,0.8,1.1,23,-10,0.1
CCOC(=O)C1=C(C)N(CCCC(=O)O)C(=O)NC1c1ccccc1OC(=O)c1cccs1 (configuration not stated),x,x,x,x,0.33
Cc1ccc(S(=O)(=O)c2cc3c(=O)n4cccc(C)c4nc3n(CC3CCCO3)c2=N)cc1 (configuration not stated),0.9,0.8,9,18,x
CC1=C(C(=O)OCC(C)C)C(c2cc3c(cc2Br)OCO3)NC(=O)N1C (configuration not stated),0.2,0.3,84*,72*,-0.78
CN1CCN(Cc2nc3c(c(=O)[nH]c(=O)n3C)n2Cc2c(F)cccc2Cl)CC1,1.2,1.1,-16,-11,0.49
CCOC(=O)C1Nc2c(F)cc(C)cc2C2c3ccccc3CC12 (configuration not stated),x,x,x,x,0.2
CC1CCCCN1C(=O)C12CCC(C)(/C(=N/O)C1)C2(C)C (configuration not stated),1.1,1.1,-7,-9,0.21
CC1CCCN(S(=O)(=O)c2ccc(C(=O)Nc3nnc(-c4ccccc4Cl)o3)cc2)C1 (configuration not stated),1,0.9,-5,9,-7.3*
Cn1c(-c2ccc(F)cc2)cnc1SCC(=O)Nc1ccccc1N1CCOCC1,0.3,0.5,68*,46,-0.45
Cc1ccc(CC(=O)N2CCOCC2)cc1,0.7,1.1,30,-6,0.13
COc1ccc(N(CC(=O)Nc2ccc(C)cn2)S(=O)(=O)c2c(C)nn(C)c2C)cc1,0.1,0.2,86*,84*,-0.2
COc1ccc(CCNC(=O)CCCn2c(SCC#N)nc3ccccc3c2=O)cc1OC,0.6,0.4,39,65*,2.2
Cc1cc(NC(=O)Cn2cc(C(F)(F)F)cc(Cl)c2=O)no1,x,x,x,x,-1.1
Cc1ccc(S(=O)(=O)N(C)CCCC(=O)Nc2ccncc2)cc1,0,0,99*,96*,x
O=c1c2cc(Br)ccc2[nH]c(=S)n1Cc1cccnc1,0.7,0.9,26,12,x
N/C(Cc1cccs1)=N\OC(=O)COc1ccccc1,0.8,0.9,21,7,-0.011
